13 compounds from PubChem BioAssay can be followed below.

Activity calls are given as the source filed them. Unless noted, no rule for the calls is given here.

The nature of assay [1]: resazurin metabolic signal in HepG2 cells – cell-based, resazurin fluorescence, 24 h, PK04 Diversity Set, profiling panel (AID 1172). Also: test concentration not given here. As to conditions: HepG2 viability, higher = more signal.
A short description of assay [2]: budding yeast growth changes without added modifier – OD600, strain BY4716, 24 h, basal condition, primary screen (AID 1173). Particulars: S. cerevisiae BY4716 growth, OD600, 24 h; higher = more signal, called active from +8 up or from −8 down.
Assay [3] can be described thus: viability profiling in MM1S myeloma cells – cell-based, resazurin fluorescence, basal, 24 h, PK04 Diversity Set, profiling panel (AID 1174).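 Also: MM1S multiple myeloma cell line; test concentration not given here.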 Particulars: higher = more signal, called active from +8 up or from −8 down.
For assay [4], the target named is Dihydroorotate dehydrogenase (quinone), mitochondrial (Plasmodium falciparum (isolate 3D7)) (UniProt Q08210). The experiment in a line: inhibition of P. falciparum DHODH – biochemical, C-terminal His tag, absorbance 600 nm, primary screen (AID 1175).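 Also: recombinant parasite enzyme with a five histidine tag at its C terminus; test concentration not given here.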 Particulars: PfDHODH enzyme, DCIP absorbance 600 nm; higher = more signal, called active from +8 up or from −8 down.
Chain of Dihydroorotate dehydrogenase (quinone), mitochondrial (Plasmodium falciparum (isolate 3D7)) (Q08210 whole entry, looked up): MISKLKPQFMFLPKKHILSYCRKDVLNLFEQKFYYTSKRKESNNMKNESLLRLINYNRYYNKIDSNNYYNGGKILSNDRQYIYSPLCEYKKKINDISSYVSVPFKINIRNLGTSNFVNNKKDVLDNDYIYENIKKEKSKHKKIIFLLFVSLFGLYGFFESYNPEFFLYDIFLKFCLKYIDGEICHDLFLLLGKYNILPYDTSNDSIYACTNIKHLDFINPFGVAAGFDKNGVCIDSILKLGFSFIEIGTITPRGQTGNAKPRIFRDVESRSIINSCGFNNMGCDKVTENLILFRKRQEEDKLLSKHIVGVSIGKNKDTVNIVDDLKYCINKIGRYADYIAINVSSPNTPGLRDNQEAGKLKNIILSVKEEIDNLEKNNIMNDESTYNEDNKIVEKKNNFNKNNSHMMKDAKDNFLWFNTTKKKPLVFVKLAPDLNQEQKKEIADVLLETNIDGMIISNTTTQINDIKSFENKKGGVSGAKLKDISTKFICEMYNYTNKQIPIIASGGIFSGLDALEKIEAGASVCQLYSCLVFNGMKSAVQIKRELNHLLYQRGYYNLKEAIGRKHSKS

A short description of assay [5]: inhibition of PAO1 biofilm formation – strain PAO1, LB-PBS medium, absorbance 600 nm, primary screen (AID 1176). Also: test concentration not given here. As to conditions: P. aeruginosa PAO1 growth/biofilm, A600, 12 h; higher = more signal.
Assay [6] is described as follows: growth modulation of vineyard yeast isolate – strain RM11-1a, OD600, basal, 24 h, primary screen (AID 1177).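 Also: cultures grown under basal conditions with no added stressor; test concentration not given here.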 Particulars: S. cerevisiae RM11-1a growth, OD600, 24 h; higher = more signal, called active from +8 up or from −8 down.
Assay [7] can be described thus: growth of efflux-deficient E. coli DRC39 – strain DRC39, OD650, 24 h, E. coli filamentation inducers, primary screen (AID 1178).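 Also: growth measured as culture turbidity by optical density at 650 nm; test concentration not given here.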 Particulars: E. coli DRC39 acrAB, higher = more signal, called active from +8 up or from −8 down.
The nature of assay [8]: growth of efflux-deficient E. coli DRC39 – strain DRC39, OD650, 48 h, E. coli filamentation inducers, primary screen (AID 1179).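 Also: screen aims at cell division blockers that make cells filament.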 As to conditions: E. coli DRC39 delta-acrAB growth, higher = more signal, called active from +8 up or from −8 down.
A short description of assay [9]: viability profiling in RPMI8226 myeloma cells – cell-based, resazurin fluorescence, basal, 24 h, PK04 Diversity Set, profiling panel (AID 1180).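 Also: RPMI8826 multiple myeloma cell line at 5000 cells per well; test concentration not given here.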 As to conditions: higher = more signal.
Assay [10] deals with E3 ubiquitin-protein ligase XIAP (Homo sapiens) (UniProt P98170). Kind of assay: small molecules binding XIAP protein – biophysical, small-molecule microarray, fluorescence 635 nm, primary screen (AID 1181).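 Also: score merges 667 nm emission and signal to noise over triplicate slides.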 As to conditions: higher = more signal.
Chain of E3 ubiquitin-protein ligase XIAP (Homo sapiens) (P98170 whole entry, looked up): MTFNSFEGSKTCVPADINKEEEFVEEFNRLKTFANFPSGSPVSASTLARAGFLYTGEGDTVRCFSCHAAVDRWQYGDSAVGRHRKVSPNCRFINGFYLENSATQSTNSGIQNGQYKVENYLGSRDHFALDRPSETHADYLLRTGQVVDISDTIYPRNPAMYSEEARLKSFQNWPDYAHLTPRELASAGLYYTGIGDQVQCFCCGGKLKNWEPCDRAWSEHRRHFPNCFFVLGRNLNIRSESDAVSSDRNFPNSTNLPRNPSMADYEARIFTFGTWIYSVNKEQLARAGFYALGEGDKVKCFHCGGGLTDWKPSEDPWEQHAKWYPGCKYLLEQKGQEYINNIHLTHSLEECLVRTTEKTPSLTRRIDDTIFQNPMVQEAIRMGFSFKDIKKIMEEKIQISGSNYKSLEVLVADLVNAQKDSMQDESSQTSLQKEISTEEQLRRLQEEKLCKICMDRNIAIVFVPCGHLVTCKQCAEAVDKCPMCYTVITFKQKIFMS

On to `O=C(NC1CC1)[C@@H]1c2ccccc2C(=O)N(Cc2ccccc2)[C@H]1c1ccc(CO)cc1`, for which the z-score in assay [1] was 0.0991; in [2], 0.172 (inactive); in [3], -0.556 (inactive); in assay [5], -0.149 (inactive); in [6] it was 0.0831 (inactive); in assay [7], 0.693 (inactive). For the same compound, the results for the z-score in assay [8] and in [9] were 1.58 (inactive) and 0.904, respectively. Further, the composite z-score is -0.0098 (inactive) in assay [4] and 0.159 in [10].

For `CC=CC(O)C1C=CC2C(=O)N(c3ccccc3)C(=O)C2N1Nc1ccccc1` (stereo not given), the z-score was 0.965 in assay [1]; -1.01 (inactive) in assay [2]; 0.171 (inactive) in assay [3]; 1.89 (inactive) in assay [5]; -0.564 (inactive) in [6]; 0.176 (inactive) in assay [7]. Besides, the z-score in assay [8] is 0.412 (inactive); in assay [9], 0.394. Further, the composite z-score was -0.174 (inactive) in assay [4] and 0.649 in assay [10].

On to `CN(C)CCCNC(=O)[C@@H]1c2ccccc2C(=O)N(CC23CC4CC(CC(C4)C2)C3)[C@H]1c1ccc(CO)cc1`, for which the z-score is -0.701 in [1]; -3.33 (inactive) in [2]; -0.809 (inactive) in [3]; 0.0435 (inactive) in assay [5]; 0.28 (inactive) in assay [6]; 0.309 (inactive) in assay [7]. For the same compound, the z-score is 0.401 (inactive) in [8] and -0.692 in assay [9]. The composite z-score in assay [4] is -0.184 (inactive); in [10] it was 0.0973.

For `CCCc1cccc(=O)o1`, the z-score is 0.866 in assay [1]; 0.68 (inactive) in [2]; 0.821 (inactive) in assay [3]; 0.353 (inactive) in [5]; -0.243 (inactive) in [6]; -0.161 (inactive) in assay [7]. Besides, the figures for the z-score in [8] and in [9] were 0.846 (inactive) and 0.819, respectively. In addition, the composite z-score in assay [4] was -0.661 (inactive); in [10], -0.0721.

Turning to `CCOc1cc(C(O)C2C=CC3C(=O)N(C4CCCCC4)C(=O)C3N2Nc2ccc(OC)cc2)ccc1O` (stereo not given), the z-score in assay [1] is 0.182; in [2] it was 0.0779 (inactive); in [3] it was 0.312 (inactive); in [5], 0.698 (inactive); in assay [6] it was 0.0701 (inactive); in [7], 0.231 (inactive). Also, the results for the z-score in assay [8] and in assay [9] were 1.13 (inactive) and 0.753, respectively. Moreover, the composite z-score in [4] is -0.665 (inactive); in assay [10] it was 0.169.

As to `COCCOC(=O)N1C(=O)[C@@]2(c3cc(C#CCNC(N)=O)ccc31)[C@H](C(=O)N1CCCCCCC1)[C@H]1C(=O)O[C@H](c3ccccc3)[C@H](c3ccccc3)N1[C@@H]2c1ccc(O)cc1`, the z-score in [1] is -0.515; in assay [2], -0.129 (inactive); in assay [3], -0.97 (inactive); in [5], 0.0442 (inactive); in assay [6], 0.786 (inactive); in assay [7], -0.5 (inactive). Further, the figures for the z-score in [8] and in assay [9] were -0.719 (inactive) and -0.928, respectively. Besides, the composite z-score is -0.376 (inactive) in assay [4] and 0.0614 in assay [10].

`O=C1O[C@@H](c2ccccc2)[C@@H](c2ccccc2)N2[C@@H](c3ccccc3OCCO)[C@]3(C(=O)Nc4ccc(C#CC5=CCCCC5)cc43)[C@@H](C(=O)NC[C@H](O)c3ccccc3)[C@H]12`: the z-score in assay [1] was -1.33; in assay [2] it was 0.961 (inactive); in [3] it was -7.07 (inactive); in assay [5] it was 0.787 (inactive); in assay [6], 0.979 (inactive); in assay [7] it was -0.0029 (inactive). Besides, the figures for the z-score in [8] and in [9] were -0.208 (inactive) and -5.79, respectively. The composite z-score is 0.578 (inactive) in assay [4] and -0.16 in assay [10].

`Cc1ccc(S[C@]2(C(=O)NC(C)C)CC(=O)N(C3Cc4ccccc4C3)[C@@H]2c2ccc(CO)cc2I)cc1`: the z-score in assay [1] was -0.703; in assay [2], -3.55 (inactive); in assay [3] it was -3.17 (inactive); in [5] it was 0.379 (inactive); in [6] it was -0.639 (inactive); in assay [7] it was 0.525 (inactive). The z-score is 0.969 (inactive) in [8] and -2.08 in assay [9]. Further, the composite z-score was -2.86 (inactive) in assay [4] and -0.0795 in assay [10].

`CO[C@H]1O[C@H](CO)[C@@H](OC(=O)Nc2ccc(Oc3ccccc3)cc2)[C@H](OC(=O)Nc2ccccc2-c2ccccc2)[C@@H]1OC(=O)Nc1ccccc1-c1ccccc1`: the z-score in assay [1] is 0.776; in [2], 1.01 (inactive); in [3], -0.648 (inactive); in [5], 0.18 (inactive); in assay [6] it was 2.58 (inactive); in [7], -0.325 (inactive). For the same compound, the z-score was -0.0232 (inactive) in assay [8] and -0.296 in assay [9]. The composite z-score in assay [4] is 0.308 (inactive); in assay [10], -0.117.

On to `CC(CO)N1C(=O)[C@@H]2C3C(=O)OCCC/C=C\[C@H]3OC23C=CCN(Cn2nnc4ccccc42)C(=O)[C@@H]13` (stereo not given in full), for which the z-score in assay [1] was 0.256; in assay [2], -0.159 (inactive); in assay [3] it was 0.595 (inactive); in [5] it was 0.205 (inactive); in assay [6] it was 0.549 (inactive); in assay [7], 0.935 (inactive). For the same compound, the z-score is 0.829 (inactive) in assay [8] and 0.605 in assay [9]. The results for the composite z-score in assay [4] and in assay [10] were -2.72 (inactive) and 0.0511, respectively.

On to `CCOC(=O)C[C@H]1[C@H](OC(=O)c2ccc(C(=O)c3ccccc3)cc2)[C@@H](NC(=O)c2ccc3ccccc3c2)c2cc(OCCCO)ccc2N1C(=O)c1ccccc1`, for which the z-score was -0.55 in assay [1]; -0.592 (inactive) in assay [2]; -0.377 (inactive) in assay [3]; 0.055 (inactive) in assay [5]; -0.617 (inactive) in [6]; 0.347 (inactive) in [7]. Also, the figures for the z-score in [8] and in assay [9] were 0.212 (inactive) and -0.539, respectively. The composite z-score in assay [4] is -0.46 (inactive); in assay [10], -0.0367.

With `COc1cc(CO)cc(I)c1O[C@H]1C=C(C(=O)NCCO)C[C@@H](NCc2ccccc2F)[C@@H]1O`, the z-score was -0.0271 in assay [1]; -2.31 (inactive) in assay [2]; -0.233 (inactive) in [3]; -0.365 (inactive) in assay [5]; 1.09 (inactive) in assay [6]; 0.491 (inactive) in assay [7]. Further, the z-score in [8] was 0.41 (inactive); in [9] it was 0.559. In addition, the composite z-score was 1.28 (inactive) in assay [4] and 0.0669 in [10].

Consider `C=CCOC(=O)[C@@H]1[C@H]2C(=O)O[C@H](c3ccccc3)[C@H](c3ccccc3)N2[C@H](c2ccc(OCCOC(=O)[C@H]3C[C@H]4C(=O)N[C@@H](CCCCNC(C)=O)C(=O)N4[C@H]3c3cccc(OCCO)c3)cc2)[C@@]12C(=O)Nc1ccc(I)cc12`, for which the z-score in assay [1] was -0.299; in [2], 1.39 (inactive); in assay [3], -0.565 (inactive); in assay [5], 4.17 (inactive); in [6], 2 (inactive); in [7] it was -0.115 (inactive). The figures for the z-score in assay [8] and in [9] were 0.228 (inactive) and -0.354, respectively. For the same compound, the values for the composite z-score in [4] and in assay [10] were -0.406 (inactive) and 0.0073, respectively.
